# Records with an inconclusive call do not appear. Entries that show only a call come without a potency. The source made the active and inactive calls. Calls follow the shape of the dose curve; as a rule, active = well fitted inhibition curve with a large enough effect in the repeat runs; inconclusive = weak or mixed curves; inactive = no such curve, though single readings can be large or run the other way.
# Biological target: Cytochrome P450 2D6 (Homo sapiens) (UniProt P10635)
# Assay: Cytochrome P450 Family 2 Subfamily D Member 6 (CYP2D6) small molecule antagonists: luciferase reporter qHTS assay (AID 1671196); also: nearly all actives have a fitted effect of over 50% in size
# Details: P450-Glo CYP2D6 enzyme assay, luciferin luminescence, 1 h; series mostly up to 115 µM
# Description: U.S. Tox21 Program National Center for Advancing Translational Sciences [NCATS] U.S. Environmental Protection Agency [EPA] National Institutes of Environmental Health Sciences [NIEHS] National Toxicology Program [NTP] U.S. Food and Drug Administration [FDA] Tox21 Assay Overview: Cytochrome P450 (CYP) enzymes are membrane-bound hemeproteins that play a key role in metabolism of drugs and xenobiotics. Evaluation of the effect of chemicals on CYP isozymes is useful to minimize the adverse drug reactions and toxicities in drug development process. Tox21 chemicals were tested for their effect on CYP enzyme activities by using P450-Glo (TM) screening systems (Promega Corporation, Madison, WI). These systems provide a luminescent method containing proluciferin substrates and are converted to luciferin products by CYP isozymes. The luciferin products formed are detected with a luciferin detection reagent, and the amount of light produced is proportional to CYP activity. P450-Glo (TM) CYP2D6 screening system (Catalog. No. V9890) was used to detect the compounds that interfere in CYP2D6 activity.
# Tox21 Assay Protocol Summary: Two ul of enzyme-substrate mix was dispensed into medium binding white/solid 1536-well plates (Greiner Bio-One North America Inc., Monroe, NC) using a BioRaptr Flying Reagent Dispenser (FRD, Beckman Coulter, Brea, CA). […] The assay plates were incubated at room temperature for 10 min. Then 2 ul of NADPH regeneration solution was added to each well of the assay plates using an FRD and incubated at room temperature for 1 h. The reaction was stopped by adding 4 ul of detection reagent using an FRD and after 20 min incubation at room temperature the luminescence signal was measured using a ViewLux plate reader (Perkin Elmer, Shelton, CT). Data were expressed as relative luminescence units.
# Potency is read from the fitted curve at half-maximal effect.
# Cytochrome P450 2D6 (Homo sapiens), sequence (P10635 whole entry, looked up): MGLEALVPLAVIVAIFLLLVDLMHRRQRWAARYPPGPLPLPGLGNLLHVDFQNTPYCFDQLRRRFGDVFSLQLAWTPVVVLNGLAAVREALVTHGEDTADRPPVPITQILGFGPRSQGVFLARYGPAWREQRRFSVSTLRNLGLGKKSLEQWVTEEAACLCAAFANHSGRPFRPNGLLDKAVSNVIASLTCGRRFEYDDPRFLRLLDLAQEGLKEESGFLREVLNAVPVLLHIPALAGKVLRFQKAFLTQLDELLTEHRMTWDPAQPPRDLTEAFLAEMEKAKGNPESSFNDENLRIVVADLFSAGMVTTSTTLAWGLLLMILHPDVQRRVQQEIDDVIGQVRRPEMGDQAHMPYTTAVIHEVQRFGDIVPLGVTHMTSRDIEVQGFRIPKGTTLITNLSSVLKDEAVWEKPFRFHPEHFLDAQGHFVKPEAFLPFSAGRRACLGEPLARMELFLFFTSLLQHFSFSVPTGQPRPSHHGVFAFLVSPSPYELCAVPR
row,SMILES,Potency
1,C=CCCl,inactive
2,O=C(O)COc1ccc(Cl)cc1,inactive
3,Cc1ccc(N)cc1C,5.07 µM (active)
4,Cc1cc(=O)[nH]o1,inactive
5,CCOP(=S)(OCC)Oc1cc(Cl)c(Br)cc1Cl,inactive
6,O=NN1CCCCCC1,inactive
7,IC(I)=C(I)I,inactive
8,O=[N+]([O-])C(Br)(CO)CO,inactive
9,CN(C)c1ccc(N(C)C)cc1,20.1 µM (active)
10,ClCc1cccc(Cl)c1,27.5 µM (active)
11,CCCC(=O)Cl,inactive
12,O=C(O)c1ccccc1C(=O)Nc1cccc2ccccc12,31.7 µM (active)
13,CNC(C)Cc1ccccc1OC (stereo not given),13.8 µM (active)
14,CCOP(O)OCC,inactive
15,CNP(=O)(OC)Oc1ccc(C(C)(C)C)cc1Cl (stereo not given),71 µM (active)
16,O=C(O)CC(Cl)C(=O)O (stereo not given),inactive
17,O=S(=O)(O)C(F)(F)C(F)(F)C(F)(F)C(F)(F)F,59.8 µM (active)
18,CC/C(=N\OC/C=C/Cl)C1=C(O)CC(C2CCOCC2)CC1=O (stereo not given),inactive
19,COP(=S)(OC)Oc1ccc([N+](=O)[O-])cc1Cl,inactive
20,C#CCOC(C(=O)OCCN(C)C)(c1ccccc1)c1ccccc1,3.47 µM (active)

row,SMILES,Potency
1,CC(C)(C)c1cc([N+](=O)[O-])cc([N+](=O)[O-])c1O,inactive
2,COC(=O)c1cncn1C(C)c1ccccc1 (stereo not given),8.71 µM (active)
3,CC(C)=CCOc1c2occc2cc2ccc(=O)oc12,4.9 µM (active)
4,[CH3][Sn]([CH3])([Cl])[Cl],inactive
5,O=C(C(Cl)(Cl)Cl)C(Cl)(Cl)Cl,36.3 µM (active)
6,COCC(C)N(C(=O)CCl)c1c(C)csc1C (stereo not given),inactive
7,O=[Se]=O,inactive
8,Cc1ccc2ccccc2c1,inactive
9,CCCCN=C=O,inactive
10,Oc1ccc(Cl)c(Cl)c1Cl,inactive
11,NC(=O)C(Cl)(Cl)Cl,inactive
12,Cn1sc(Cl)cc1=O,inactive
13,c1ccc(CN2CCNCC2)cc1,17.2 µM (active)
14,C/C=C/C=O,inactive
15,CC(Cl)Cl,inactive
16,COC(=O)C(Br)CBr (stereo not given),inactive
17,C(=NC1CCCCC1)=NC1CCCCC1,63.3 µM (active)
18,CC(O)(CS(=O)(=O)c1ccc(F)cc1)C(=O)Nc1ccc(C#N)c(C(F)(F)F)c1 (stereo not given),inactive
19,N#Cc1ccc(Cl)cc1,inactive
20,CN1[C@@H]2CC[C@H]1CC(OC(=O)c1cc(Cl)cc(Cl)c1)C2 (stereo not given in full),0.055 µM (active)

# Source: PubChem BioAssay (Tox21)
